DT40 TDP1 no CPT: qHTS for Inhibitors of human tyrosyl-DNA phosphodiesterase 1 (TDP1): qHTS in cells in absence of CPT; Potency, µM (top dose mostly 46.2 µM), without a hit: at the highest dose activity change, negative = growth inhibition, actives largely listed as inhibitors; 420,000 compounds, 15% hits; DT40 Tdp1-/- hTDP1 cells, no CPT, ATP luminescence, 48 h; AID 686978, 2013; note: nearly all actives have a fitted effect of over 55% in size
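Readout: luminescence from CellTiter-Glo after 30 min in the dark at RT. Cells: DT40 Tdp1-/- with stable hTDP1, 400/well. Exposure: compounds alone, ≥48 hr, 37 °C.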
TDP1 inh: blocks human tyrosyl-DNA phosphodiesterase 1 | 350,000 compounds, 0.28% hits | Q9NUW8 | Potency, µM (titrated, usually from 130 µM), for the others: top-dose activity change, negative = inhibition, actives largely listed as inhibitors | recombinant TDP1, AlphaScreen DNA substrate cleavage; note: nearly all actives have a fitted effect of over 40% in size
Target sequence (Q9NUW8 whole entry, looked up): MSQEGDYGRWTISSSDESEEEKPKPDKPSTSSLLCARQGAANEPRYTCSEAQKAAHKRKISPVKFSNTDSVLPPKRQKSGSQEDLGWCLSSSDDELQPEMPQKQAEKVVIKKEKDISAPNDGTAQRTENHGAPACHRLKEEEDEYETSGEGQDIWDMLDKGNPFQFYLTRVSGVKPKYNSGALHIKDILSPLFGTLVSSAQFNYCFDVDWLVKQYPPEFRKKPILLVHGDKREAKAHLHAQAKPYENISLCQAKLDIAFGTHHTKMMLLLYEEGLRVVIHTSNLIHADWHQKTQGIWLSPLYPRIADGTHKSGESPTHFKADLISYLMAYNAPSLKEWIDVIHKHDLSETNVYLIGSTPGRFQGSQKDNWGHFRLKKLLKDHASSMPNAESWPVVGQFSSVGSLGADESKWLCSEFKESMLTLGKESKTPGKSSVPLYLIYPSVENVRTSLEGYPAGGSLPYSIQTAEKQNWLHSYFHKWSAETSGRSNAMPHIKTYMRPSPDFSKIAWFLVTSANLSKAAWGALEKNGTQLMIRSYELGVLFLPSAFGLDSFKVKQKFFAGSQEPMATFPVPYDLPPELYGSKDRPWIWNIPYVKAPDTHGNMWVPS
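Steps: enzyme plus compound, 15 min RT; add biotin/phosphotyrosine-FITC oligonucleotide (15 nM final), react 5 min; add donor/acceptor beads (10 ug/ml final), 10 min; read AlphaScreen. Tdp1 at 1 nM final.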
VP16 counter: inhibits Gal4-VP16 luciferase reporter, ROR gamma counter-screen | Drosophila S2 Gal4-VP16 UAS-luciferase, luminescence, 20 h | Potency, µM (highest dose often 53.6 µM), for the others: at the highest dose activity, negative = inhibition, hits mostly inhibitors | 310,000 compounds, 3.5% hits | AID 2546;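 note: Gal4-VP16 expression switched on by copper sulfate through the metallothionein promoter; nearly all actives have a fitted effect of over 50% in size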
DT40 TDP1 CPT: growth inhibition of DT40 Tdp1-/-;hTDP1 cells with camptothecin (screen for TDP1 inhibitors). chicken DT40 Tdp1-/-;hTDP1 cells + 20 nM CPT, ATP luminescence, 48 h. Potency, µM (titrated, usually from 46.2 µM), inactives show at the highest dose activity change, negative = growth inhibition, most hits filed as inhibitors. 420,000 compounds, 12% hits. AID 686979; note: nearly all actives have a fitted effect of over 55% in size
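Cell growth measured by CellTiter-Glo luminescence after a minimum 48 h, 37 C compound exposure with 20 nM CPT in Tdp1-knockout DT40 cells stably expressing hTDP1, seeded 400/well; qHTS titration format.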
RORgamma inh: blocks mouse ROR gamma transcriptional activity; P51450; Drosophila S2 Gal4-RORgamma UAS-luciferase reporter, 20 h; Potency, µM (highest dose often 53.6 µM), for the others: at the highest dose activity change, negative = inhibition, hits mostly inhibitors; 310,000 compounds, 5.4% hits; AID 2551; note: nearly all actives have a fitted effect of over 60% in size
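Stably transfected Drosophila Schneider cells are the test system, with ROR gamma fused to Gal4 and luciferase under UAS control; luminescence is read after 20 hr of 700 uM copper sulfate induction at ambient temperature.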
Active calls of the source: *; ? = inconclusive; · = no result given; [ ] = remark or other dose. Compounds with a hit are over-represented: about 19% of the library has one in this group of screens. Calls come from the whole dose curve; as a rule, active = well fitted curve in the direction sought with a large enough effect; inconclusive = small, poorly fitted or top-dose-only effect, or another doubt; inactive = no such curve, though single readings can be large; an effect the other way counts as inactive or inconclusive. % is set by controls: 0 for no effect and ±100 for the full control effect; potency is the fitted concentration of half-maximal effect.

SMILES | DT40 TDP1 no CPT | TDP1 inh | VP16 counter | DT40 TDP1 CPT | RORgamma inh
OC(c1ccccc1)(C1CCCCC1)C(CN1CCOCC1)c1ccccc1 (stereo not given) | 23µM* | · | -8% | 18µM* | ?
O=C(NCCN1CCOCC1)c1ccc2ccccc2c1 | -14% | 4% | 26% | 21µM* | 16%
O=C(NC1CCCCC1)c1ccc(-c2cn[nH]c2)c2ccoc12 | 16µM* | · | · | 23µM* | ·
O=C(Nc1cccc(O)c1)c1noc2c1CCCCC2 | -23% | 0% | 3.5µM* | -26% | 11µM*
Cc1cc(/C=N\NC(=O)COc2cccc3cccnc23)c(C)n1-c1ccc(Br)cc1 | -20% | 11% | 5% | ? | 4%
O=C1C=C(Nc2ccccc2C(=O)O)c2ccccc2C1=O | ? | 2% | 2% | ? | -42%
COc1ccc(S(=O)(=O)c2c(C)c(NS(=O)(=O)c3ccccc3)cc(C)c2O)cc1 | ? | 3% | 11% | ? | 26%
CC(NC(=O)c1ccc([N+](=O)[O-])o1)C1CC2CCC1C2 (stereo not given) | ? | -5% | · | 21µM* | ·
CCC(=O)Nc1nc(-c2ccc3c(c2)CC(C)N3S(C)(=O)=O)cs1 (stereo not given) | 16µM* | -1% | 0% | ? | 26%
Cc1cc2c(cc1C)N(C(=O)CSC1=NCCS1)C(C)(C)c1ssc(=S)c1-2 | ? | 8% | 1%[0.365 µM] | ? | 4µM*
C[C@H](NC(=O)c1nc[nH]c1C(=O)NCC(=O)OCc1ccccc1)C(=O)OCc1ccccc1 | ? | · | -17% | -7% | ?
Cc1nn(-c2ccc(N3CCOCC3)nn2)c(C)c1CCC(=O)Nc1ccc(F)cc1F | ? | 8% | · | ? | ·
COc1cc2ccccc2cc1C(=O)NC1CCC(C)CC1 (stereo not given) | -62% | -6% | · | ? | ·
O=C(c1nc2ccccn2c1CN1CCC(Cc2ccccc2)CC1)N1CCCC1 | 23µM* | 3% | 4% | ? | 9%
CCCOc1cccc(C2C(C(=O)c3cccs3)=C(O)C(=O)N2Cc2cccnc2)c1 (stereo not given) | 16µM* | 3% | 8% | ? | 6%
O=C(CCN1C(=O)/C(=C/c2ccc(F)cc2)SC1=S)N[C@@H](CO)Cc1ccccc1 | 21µM* | 4% | 11% | 16µM* | -15%
CC1(C(=O)Nc2ccc3c(c2)OCO3)Cc2c(-c3cccc(C(F)(F)F)c3)ccnc2O1 (stereo not given) | 3.7µM* | · | · | 4.1µM* | ·
COc1ccc(Br)c(C(=O)Nc2cc3c(cc2N2CCCC2)n(C)c(=O)c(=O)n3C)c1 | 21µM* | 8% | · | 16µM* | ·
c1ccc(-c2n[nH]c(-c3ccccn3)n2)cc1 | ? | 0% | 1.1µM* | ? | 1.1µM*
Cc1nc(C(=O)Nc2cc(F)cc(Cl)c2)sc1C1(C)CC(c2ccccc2)=NO1 (stereo not given) | 21µM* | · | · | 16µM* | ·
O=c1c2c(nc3n1CCCCC3)sc1c(O)c(Br)ccc12 | -20% | -3% | 4.5µM* | -2% | 8.9µM*
Cc1ccc(C(c2cc(Cl)c3cccnc3c2O)N2CCN(C)CC2)cc1 (stereo not given) | ? | · | 0.71µM* | ? | 1.3µM*
CC1(C)N=C(N)NC(=NCCCOc2ccc([N+](=O)[O-])cc2)N1 | -7% | · | · | -26% | ·
COc1ccc(Cl)cc1NC(=O)C1CCN(S(=O)(=O)c2ccc3c(c2)CC(C)N3C(C)=O)CC1 (stereo not given) | 21µM* | 6% | · | 16µM* | ·
COc1ccc(-c2noc(CCCC(=O)NC3CCCCC3)n2)cc1 | 23µM* | 1% | 16µM* | 21µM* | 79%
SMILES | DT40 TDP1 no CPT | TDP1 inh | VP16 counter | DT40 TDP1 CPT | RORgamma inh
CC(c1ccccc1C(O)c1ccccc1)N(C)C (stereo not given) | -1% | 0% | 3% | -6% | -4%
Cc1ccc(C(=O)N/C(=C\c2ccc(F)cc2)C(=O)NCCCn2ccnc2)cc1 | -9% | · | 0% | 3% | 11%
COc1cc(/C=N/NC(=O)C(Cc2c[nH]c3ccccc23)NC(=O)OCC(C)C)cc([N+](=O)[O-])c1OCc1ccccc1 (stereo not given) | 0% | 10% | 2% | -1% | 5%
COCCNC(=O)c1onc(CCl)c1C(=O)OC | ? | 6% | -7% | ? | -30%
CN(C(=O)COC(=O)c1ccccc1Cc1ccccc1)C1CCS(=O)(=O)C1 (stereo not given) | 21% | 1% | -6% | -18% | 12%
CCOc1ccccc1Nc1nc(-c2sc(NC(=O)c3ccccc3)nc2C)cs1 | · | 2% | 5% | · | ?
COc1ccc(CCNC(=O)CSc2ncc(C(=O)Nc3ccccc3)c(=O)n2C)cc1 | ? | -13% | · | ? | ·
O=c1oc(-c2ccccc2)nc2ccsc12 | ? | 3% | ? | -2% | -2%
N[C@@H](Cc1ccc(O)cc1)C(=O)NO | 8% | · | · | 11% | ·
O=C(CSc1nc2ccccc2c(=O)n1Cc1ccc(F)cc1)NCc1cccs1 | 1% | -3% | 5µM* | 2% | 2.8µM*
COc1cc(CC(=O)Nc2ncc(C)s2)cc(OC)c1OC | ? | 4% | -1% | ? | -8%
O=C(Nc1ccc(CN2CCS(=O)(=O)CC2)cc1)c1ccc(C(F)(F)F)cc1 | 21µM* | 0% | -1% | ? | ?
O=[N+]([O-])c1ccccc1/C=C/CN1CCN(Cc2ccc3c(c2)OCO3)CC1 | 9% | · | -11% | -11% | ?
CN(c1ccccc1)S(=O)(=O)c1cccc(Cl)c1Cl | -18% | -4% | 3% | 0% | -10%
Cc1ccc(NC(=S)Nc2ccc(C(C)C)cc2)cc1S(=O)(=O)N1CCCCCC1 | 16µM* | 1% | 4.5µM* | 23µM* | 3.2µM*

Assay outcomes as filed in PubChem BioAssay.
